# In the library only some 6% were active in any assay of this set; here they are far more common.
# D1 ag: human D1 receptor agonism | P21728 | HEK293 T-REx D1 cells, calcium flux, agonist mode | activation, % at 2 µM | actives 1% (n = 360,000) | AID 504660; in the data active means activation above about 30%; further: 0% is about no effect
# Target sequence (P21728 whole entry, looked up): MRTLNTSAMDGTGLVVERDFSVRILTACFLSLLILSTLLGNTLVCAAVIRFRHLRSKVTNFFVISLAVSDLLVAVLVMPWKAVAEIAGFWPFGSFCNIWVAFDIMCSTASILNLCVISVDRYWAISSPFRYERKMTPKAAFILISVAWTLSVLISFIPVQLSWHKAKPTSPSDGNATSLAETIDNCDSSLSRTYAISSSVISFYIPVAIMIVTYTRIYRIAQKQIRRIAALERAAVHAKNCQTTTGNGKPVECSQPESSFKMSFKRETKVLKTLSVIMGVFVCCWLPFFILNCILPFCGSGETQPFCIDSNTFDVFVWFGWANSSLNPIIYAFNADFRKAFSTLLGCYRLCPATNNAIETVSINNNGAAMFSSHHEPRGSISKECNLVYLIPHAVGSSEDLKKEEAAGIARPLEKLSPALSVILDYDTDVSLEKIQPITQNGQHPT
#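 Tetracycline-induced HEK293 TREx D1 cells, force-coupled to calcium signalling, were dye-loaded with a no-wash calcium kit. Compound was pin-added after a 10 s baseline. Fluorescence was read kinetically at 1 cycle/s for 180 s, with calcium rises flagged as agonism.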
# D1 PAM: human D1 dopamine receptor positive modulation. actives 0.036% (n = 360,000). P21728. AID 504651. HEK293 TREx D1 cells, calcium flux, dopamine EC20 potentiation. potentiation, % at 10 µM; in the data active means potentiation above about 30%; further: 0% is about no effect
# D3 ag: D3 dopamine receptor (human) agonism | max activation, % | P35462 | actives 0.58% (n = 410,000) | D3R DiscoveRx beta-arrestin cells, luminescence, 90 min; in the data active means max activation above about 30%; further: 0% is about no effect
#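 Agonist mode: compounds and dopamine controls were applied to plated cells for 90 min at 37 degrees C after an overnight attachment at 1500 cells/well. Luminescent read-out followed 30 - 60 minutes at room temperature with DiscoveRx detection reagent.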
# DRD3 antagonist: D3 dopamine receptor (human) antagonism; D3R cells, DiscoveRx beta-arrestin luminescence, antagonist mode; hits give low values; max response, negative = inhibition, %; actives 2.5% (n = 360,000); AID 652054; in the data active means max response below about -50%; inconclusive means no clear call, values can overlap the other calls; further: on the % scale 0 is the no-effect control and ±100 the full control effect
#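 Cells plated overnight at 1500 cells/well, then exposed to library compounds with dopamine controls for 90 minutes at 37 degrees C. DiscoveRx reagent added for 30–60 minutes at room temperature; luminescence read, quantitative HTS format.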
# D1 antag: human D1 dopamine receptor antagonism; HEK293 TREx D1 cells, calcium flux, dopamine EC80; hits give low values; activity change, negative = inhibition, % at 10 µM; actives 3.2% (n = 360,000); AID 504652; in the data active means activity change below about -30%; further: on the % scale 0 is the no-effect control and ±100 the full control effect
#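 Cells carrying a force-coupled, tetracycline-inducible human D1 receptor report calcium flux. Each well gets a 10 s baseline, compound with 180 s monitoring, then an EC80 dopamine stimulus with a second 180 s kinetic read.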
# * = called active by the depositor; ? = inconclusive; · = no result given.
SMILES,D1 ag,D1 PAM,D3 ag,DRD3 antagonist,D1 antag
Cc1cc(C)cc(-n2c(O)c(C=Nc3ccc(N4CCOCC4)cc3)c(=O)[nH]c2=S)c1,35*,0,-2,-5,-4
Cc1cc(O)c(CN2CCN(c3ccccc3)CC2)cc1C,-2,-6,-24,-65*,13
O=C(c1ccc(C(F)(F)F)cc1)C1CCCN(C2CCSCC2)C1 (configuration not stated),2,1,-18,-57*,-15
CCCN1CCC[C@@H](c2cccc(O)c2)C1,-2,-6,21,12,-54*
c1ccc(CCN2CCC(N3CCN(c4ccccc4)CC3)CC2)cc1,1,-5,69*,-24,1
ClC1=C(Cl)[C@]2(Cl)[C@@H]3[C@H]4C[C@H]([C@@H]5O[C@H]45)[C@@H]3[C@@]1(Cl)C2(Cl)Cl,·,·,3,·,·
CC1=CC(=O)OC2CC3OC4C[C@@H](C)C5OC6CC7O[C@]8(C)C/C=C\C9OC%10CC%11OC(CC(C)CO)CC(O)[C@]%11(C)OC%10CC9OC8C[C@]7(C)O[C@]6(C)CCC5OC4C[C@]3(C)OC12 (some centres not stated),-3,-2,46*,60,-4
CC(Cc1ccccc1)NCCn1cnc2c1c(=O)n(C)c(=O)n2C (configuration not stated),·,·,-21,·,·
CN(C)[C@H](Cc1ccccc1)c1ccccc1,·,·,7,·,·
CCC(=O)O[C@H]1CC[C@H]2[C@@H]3CCC4=CC(=O)CC[C@]4(C)[C@H]3CC[C@]12C,·,·,18,-5,·
CC(NCc1ccc(Cl)cc1)C(O)c1ccccc1 (configuration not stated),8,0,-21,-105*,5
COc1ccc2c3c1O[C@H]1[C@@H](O)C=C[C@H]4[C@@H](C2)N(C)CC[C@@]341,·,·,-4,·,·
CCN[C@H](C)Cc1cccc(C(F)(F)F)c1,·,·,-27,·,·
COc1ccc(CN2CCN(c3ccccc3)CC2)c(C)c1C,-1,-8,1,-75*,2
CCN1CCN(S(=O)(=O)c2ccc(Cl)nc2)CC1,6,-4,-11,-10,-35*
CCCN1CCC[C@H](c2cccc(O)c2)C1,1,-2,121*,16,5
CN1CC[C@]23c4c5ccc(O)c4O[C@H]2[C@@H](O)CC[C@H]3[C@H]1C5,·,·,0,·,·
O=C(OCC(=O)c1ccc([N+](=O)[O-])cc1)/C(=C/c1ccc(Cl)cc1)NC(=O)c1ccccc1,3,2,2,14,-34*
COc1ccc(CN2CCCC(C(=O)c3ccccc3SC)C2)cc1O (configuration not stated),4,-3,-7,-61*,-2
O=c1[nH]c(=O)n(C2CCCCCC2)c(O)c1C=NCCCN1CCOCC1,2,-5,-6,-61*,-1
O=[N+]([O-])c1ccc(N2CCCC(C(F)(F)F)C2)c2ccncc12 (configuration not stated),6,0,32*,17,-21
CN[C@H]1C[C@@H](N)[C@H](O)[C@@H](O[C@@H]2O[C@H](CO)[C@H](O)[C@@H]3OC4(O[C@H]23)O[C@H](C(N)CO)[C@H](O)[C@H](O)[C@H]4O)[C@@H]1O (some centres not stated),·,·,-3,·,·
NCCc1ccc(OCc2ccccc2)c(OCc2ccccc2)c1,34*,-2,1,4,11
Cc1cc(C(=O)N=Nc2c(O)n(C)c3ccccc23)c(C)o1,1,12,3,-3,12
O=C(CS(=O)C(c1ccccc1)c1ccccc1)NO (configuration not stated),·,·,9,·,·
SMILES,D1 ag,D1 PAM,D3 ag,DRD3 antagonist,D1 antag
N#Cc1c(/N=C/c2ccc(O)cc2O)sc2c1C1CCN2CC1,34*,-3,-7,-16,-22
C[C@H]1CNCCc2ccc(Cl)cc21,·,·,-9,·,·
O=C(N[C@H]1N=C(c2ccccc2F)c2cccc3c2N(CC3)C1=O)c1cc2ccccc2[nH]1,·,·,-8,·,·
CCCCn1nnnc1C(c1cccc2ccccc12)N1CCC2(CC1)C(=O)NCN2c1ccccc1 (configuration not stated),·,·,-10,?,·
CCCN1CCc2cc(O)cc3c2[C@H]1Cc1ccc(O)c(O)c1-3,·,·,23,?,·
COC(=O)C1=C(c2ccc(Cl)c(C(F)(F)F)c2)C[C@@H]2CC[C@H]1N2C(=O)N1CCOCC1,0,-2,-26,0,-4
C/C=C(\C)C(=O)OC1C(C)=C2C(C1OC(=O)CCCCC)C(C)(OC(C)=O)CC(OC(=O)CCC)C1(O)C2OC(=O)C1(C)O (configuration not stated),109*,-10,·,·,-31*
CCCC12CN3CC(C)(CN(C1)C3c1ccccn1)C2=O (configuration not stated),1,3,6,·,-1
C=C(COC(=O)CCC(=O)O)CC1CC(O)[C@]2(C)OC3CC4OC5C[C@]6(C)O[C@]7(C)CCC8OC9C[C@]%10(C)OC%11C(C)=CC(=O)OC%11CC%10OC9C[C@@H](C)C8OC7CC6O[C@]5(C)C/C=C\C4OC3CC2O1 (some centres not stated),1,-3,-7,5,-13
O=C(NC(=O)c1c(F)cccc1F)Nc1cc(Cl)c(OC(F)(F)C(F)C(F)(F)F)cc1Cl (configuration not stated),·,·,7,·,·
Clc1ccc2c(c1)C(c1ccccc1Cl)=NCc1nnc(N3CCN(CCOc4ccccc4)CC3)n1-2,39*,-10,54*,-11,-22
CCN(CC)/[N+]([O-])=N/O,·,·,3,·,·
O=C(COC(=O)Cc1ccccc1)NNC(=O)c1ccc([N+](=O)[O-])cc1,1,-3,-6,-28,-1
Cc1cc(Cl)ccc1C(=O)C1CCCN(C2CCSCC2)C1 (configuration not stated),-1,3,-25,-76*,27
CS(=O)(=O)N1CCCC(C(=O)N2CCC3(CC2)OCCO3)C1 (configuration not stated),1,-1,1,22,-34*
CCCC(C)C1(CC)C(=O)N=C(S)NC1=O (configuration not stated),·,·,0,·,·
CC(=O)c1ccc(-c2ccccc2)cc1,1,-9,-2,-27,-34*
CN1CCc2cccc(Cl)c2CC1,0,-7,-71,-78*,-64*
O=C(N=Nc1c(O)[nH]c(=O)[nH]c1=O)C1COc2ccccc2O1 (configuration not stated),2,-10,2,10,-37*
C=C(C)CN1CC[C@]23c4c5ccc(O)c4O[C@H]2c2[nH]c4ccccc4c2C[C@@]3(O)C1C5,-1,-4,·,·,-80*
COc1ccc(CCN)cc1OC,18,5,4,12,6
N#Cc1c(/N=C/C2C(=O)NC(=S)NC2=O)sc2c1CCCC2,0,1,32*,3,3
Nc1c(C(=O)OCc2ccccc2)c2nc3ccccc3nc2n1Cc1cccs1,2,-4,16,-13,-30*
COCC(C)N(C(=O)CCl)c1c(C)csc1C (configuration not stated),·,·,8,·,·
CCCCc1nn2c(=O)cc(COC(=O)Cc3ccccc3)nc2s1,2,-5,-6,·,7
SMILES,D1 ag,D1 PAM,D3 ag,DRD3 antagonist,D1 antag
COc1cc(/C=C/c2nc3ccccc3c(=O)n2-c2ccccc2O)ccc1O,49*,-5,12,3,4
N#CC1c2ccccc2-n2nncc2CN1Cc1cc(Cl)cc(Cl)c1 (configuration not stated),·,·,-46,-109*,·
CC1=NN(c2ccccc2)C(=O)C1/C=C1\C(=O)NC(=O)N(c2cc(C)cc(C)c2)C1=O (configuration not stated),1,6,1,40,6
CCCCN(Cc1ccccc1)C1CCN(CCc2ccccc2)CC1,2,-13,-25,?,6
COc1ccc(OCC(=O)N2CCN(Cc3cccc(OC)c3OC)CC2)cc1,1,-1,5,·,-14
O=C(c1ccc(-c2ccccc2)c(F)c1)C1CCCN(CCO)C1 (configuration not stated),18,-5,-4,-3,-29
COc1cc(CC(C)N)cc(OC)c1OC (configuration not stated),·,·,13,·,·

# Bioassay records: PubChem, National Center for Advancing Translational Sciences (NCATS)
